Calls of active or inactive are those of the source. Unless noted, the rule behind the calls is not given here.

Experiment [1] can be described thus: anti-His antibody binders, primary screen, artefact control for SMM control protein annotation, biochemical, small-molecule microarray, 635 nm fluorescence (AID 1128).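 Note: score merges feature fluorescence with signal-to-noise for each printed compound spot.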 The note with it: anti-His Alexa647 antibody binding, higher = more signal.
Experiment [2] relates to Human papillomavirus type 1a E7 protein (residues 1-88). As to the kind of experiment: HPV1a E7 small-molecule binders, primary screen, biochemical, small-molecule microarray, residues 1-88, 635 nm (AID 1129). The note with it: small-molecule microarray binding, fluorescence 635 nm; higher = more signal.
Experiment [3] addresses Focal adhesion kinase 1 (Homo sapiens) (UniProt Q05397). As to the kind of experiment: small-molecule microarray binders of FAK, primary screen, biochemical, 635/667 nm fluorescence, BSA, DTT (AID 1130).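 Note: composite of spot emission at 667 nm and signal to noise over triplicate slides.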 The note with it: PTK2 binding, 635 nm fluorescence, higher = more signal.
Experiment [4] deals with Fibrinogen (Alexa647-labelled). As to the kind of experiment: fibrinogen binders on compound microarrays, profiling panel, artefact control for SMM control-protein annotation, biochemical, small-molecule microarray, 635/667 nm fluorescence (AID 1131).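 Note: z-score merges 667 nm fluorescence with per-spot signal-to-noise over triplicate slides.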 The note with it: fibrinogen-A647 binding fluorescence, higher = more signal.
Experiment [5] has as its target Follistatin (Homo sapiens) (UniProt P19883). As to the kind of experiment: follistatin binders on small-molecule microarrays, primary screen, biochemical, small-molecule microarray, 635/667 nm fluorescence (AID 1132). The note with it: FST binding, 635 nm fluorescence, higher = more signal.
The target of experiment [6] is Fibroblast growth factor 2 (Homo sapiens) (UniProt P09038). As to the kind of experiment: FGF2 binders on small-molecule microarrays, primary screen, biochemical, small-molecule microarray, 635/667 nm fluorescence (AID 1133). The settings on record: small-molecule microarray binding, FGF2, fluorescence 635/667; higher = more signal.
Fibroblast growth factor 2 (Homo sapiens), sequence (P09038 whole entry, looked up): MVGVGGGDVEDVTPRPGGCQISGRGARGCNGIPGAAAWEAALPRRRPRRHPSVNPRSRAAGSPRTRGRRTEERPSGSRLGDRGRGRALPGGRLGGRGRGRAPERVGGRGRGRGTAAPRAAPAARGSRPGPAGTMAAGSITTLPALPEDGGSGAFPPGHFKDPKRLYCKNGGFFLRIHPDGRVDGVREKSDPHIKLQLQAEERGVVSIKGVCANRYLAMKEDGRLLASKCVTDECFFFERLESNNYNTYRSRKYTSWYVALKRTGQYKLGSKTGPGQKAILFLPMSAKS
The nature of experiment [7]: mitochondrial membrane potential change in A549 cells, profiling panel, cell-based, JC-1 fluorescence, basal, 24 h, 100 nL (AID 1138).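 Note: A549 lung adenocarcinoma cells under basal conditions with no added stimulus; test concentration not given here.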 The note with it: higher = more signal.
The subject of another experiment is Lefty1. In words: Lefty1 binders on small-molecule microarrays, primary screen, biochemical, small-molecule microarray, 635/667 nm fluorescence (AID 1139). The note with it: small-molecule microarray binding, fluorescence 635/667; higher = more signal.
For experiment [8], the system named is wheat germ agglutinin (Triticum aestivum), Alexa647-labelled. In words: wheat germ agglutinin binders on compound microarrays, profiling panel, artefact control for SMM control-protein annotation, biochemical, small-molecule microarray, 635/667 nm fluorescence (AID 1140).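 Note: score merges 667 nm feature emission with signal to noise over triplicate slides.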 The note with it: WGA-A647 binding, 635 nm fluorescence, higher = more signal.
Experiment [9] concerns the target Luciferin 4-monooxygenase (Photinus pyralis) (UniProt P08659). In words: firefly luciferase enzyme inhibitors, primary screen, biochemical, luminescence, purified enzyme, 2006 set (AID 1141).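 Note: cell-free assay with purified firefly luciferase at 100 ng per well in PBS; test concentration not given here.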 The settings on record: SteadyGlo luminescence, 30 min, higher = more signal, called active from +8 up or from −8 down.
The subject of experiment [10] is Wnt5a (protein binding on small-molecule microarray). As to the kind of experiment: Wnt5a binders on small-molecule microarray, primary screen, biophysical, 635/667 nm fluorescence (AID 1142).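 Note: fluorescence read at 667 nm with signal to noise per printed feature.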 The note with it: 635 nm fluorescence, higher = more signal.
Experiment [11] in a line: cell viability in Huh7 cells, primary screen, cytotoxicity control for HCV replication inhibitor project, CellTiter-Glo luminescence, basal, 48 h (AID 1143).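 Note: Huh7 hepatoma cells carrying a hepatitis C replication reporter with no stimulus; test concentration not given here.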 The note with it: Huh7 HCV replicon, higher = more signal, called active from +8 up or from −8 down.
Experiment [12] in a line: P. aeruginosa biofilm formation inhibitors, primary screen, PAO1 strain, BacTiter-Glo luminescence, LB-PBS (AID 1144). The settings on record: 12 h, higher = more signal.
Experiment [13] can be described thus: CREB reporter modulators without forskolin, primary screen, cell-based, PC12, CRE-LacZ reporter, unstimulated (AID 1145). The settings on record: no forskolin, luminescence, 4.5 h, higher = more signal, called active from +8 up or from −8 down.
Experiment [14] in a line: CREB reporter modulators under forskolin, primary screen, cell-based, PC12, CRE-LacZ reporter, forskolin-stimulated (AID 1146).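 Note: PC12 cells with 6xCRE LacZ reporter stimulated by forskolin 10 µM; beta-galactosidase reporter signal reflecting CREB driven transcription.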 The settings on record: luminescence, 4.5 h, higher = more signal, called active from +8 up or from −8 down.
Experiment [15] addresses Streptavidin (Streptomyces avidinii) (UniProt P22629). As to the kind of experiment: streptavidin binders on small-molecule microarray, primary screen, artefact control for SMM compound annotation, biophysical, 635/667 nm fluorescence (AID 1147).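 Note: signal reflects streptavidin binding to arrayed compounds as a control protein.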 The note with it: streptavidin binding, higher = more signal.
A short description of experiment [16]: small-molecule binders of probe aInhba, primary screen, biochemical, small-molecule microarray, 635/667 nm fluorescence (AID 1148).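 Note: score merges 667nm spot fluorescence with signal-to-noise for antibody binding to printed compounds.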 The note with it: higher = more signal.
Experiment [17] deals with Torsin-1A (Homo sapiens) (UniProt O14656). In words: torsin A binders from cell lysate, primary screen, small-molecule microarray, wild-type, 635/667 nm (AID 1149). The settings on record: COS7 hTOR1A-WT lysate, 635 nm fluorescence, higher = more signal.
Torsin-1A (Homo sapiens), sequence (O14656 whole entry, looked up): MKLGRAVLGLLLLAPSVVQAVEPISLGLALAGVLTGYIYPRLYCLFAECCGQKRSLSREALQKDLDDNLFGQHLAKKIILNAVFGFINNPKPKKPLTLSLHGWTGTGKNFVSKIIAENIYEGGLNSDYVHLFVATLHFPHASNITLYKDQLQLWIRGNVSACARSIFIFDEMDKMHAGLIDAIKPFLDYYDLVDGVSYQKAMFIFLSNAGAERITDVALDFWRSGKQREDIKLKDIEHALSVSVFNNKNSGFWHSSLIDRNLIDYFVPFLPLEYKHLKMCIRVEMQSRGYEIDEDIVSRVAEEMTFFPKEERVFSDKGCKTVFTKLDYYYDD
Experiment [18] has the same target. As to the kind of experiment: small-molecule binders of mutant TOR1A in lysate, primary screen, cell lysate, small-molecule microarray, COS7 lysate, 635/667 nm fluorescence (AID 1150).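 Note: score pools 667 nm emission and signal to noise measuring lysate protein binding.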 The note with it: COS7 hTOR1A mutant lysate, 635 nm fluorescence, higher = more signal.
For experiment [19], the system named is Sonic hedgehog protein (Shh). As to the kind of experiment: small-molecule binders of Shh protein, primary screen, biochemical, small-molecule microarray, 635/667 nm fluorescence (AID 1151).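 Note: Shh protein binding to compounds spotted on small-molecule microarray slides; score combines spot fluorescence intensity with signal-to-noise across triplicate slides.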 The note with it: small-molecule microarray binding, 635 nm fluorescence; higher = more signal.

Streptavidin (Streptomyces avidinii), sequence (P22629 whole entry, looked up): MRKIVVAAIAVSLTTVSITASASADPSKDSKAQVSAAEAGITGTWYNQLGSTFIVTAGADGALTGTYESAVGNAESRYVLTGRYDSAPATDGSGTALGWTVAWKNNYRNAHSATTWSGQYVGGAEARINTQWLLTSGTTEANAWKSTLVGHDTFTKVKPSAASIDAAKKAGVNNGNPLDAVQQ
Follistatin (Homo sapiens), sequence (P19883 whole entry, looked up): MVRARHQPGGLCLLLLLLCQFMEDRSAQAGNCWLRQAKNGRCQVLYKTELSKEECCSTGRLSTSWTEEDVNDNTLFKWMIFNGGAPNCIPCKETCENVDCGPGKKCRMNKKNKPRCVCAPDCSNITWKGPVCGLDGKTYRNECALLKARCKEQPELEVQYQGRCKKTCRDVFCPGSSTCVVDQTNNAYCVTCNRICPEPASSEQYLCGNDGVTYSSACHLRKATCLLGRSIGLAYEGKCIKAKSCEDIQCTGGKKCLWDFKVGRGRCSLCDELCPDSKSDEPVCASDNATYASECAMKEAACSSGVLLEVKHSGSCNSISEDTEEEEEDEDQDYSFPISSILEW
Luciferin 4-monooxygenase (Photinus pyralis), sequence (P08659 whole entry, looked up): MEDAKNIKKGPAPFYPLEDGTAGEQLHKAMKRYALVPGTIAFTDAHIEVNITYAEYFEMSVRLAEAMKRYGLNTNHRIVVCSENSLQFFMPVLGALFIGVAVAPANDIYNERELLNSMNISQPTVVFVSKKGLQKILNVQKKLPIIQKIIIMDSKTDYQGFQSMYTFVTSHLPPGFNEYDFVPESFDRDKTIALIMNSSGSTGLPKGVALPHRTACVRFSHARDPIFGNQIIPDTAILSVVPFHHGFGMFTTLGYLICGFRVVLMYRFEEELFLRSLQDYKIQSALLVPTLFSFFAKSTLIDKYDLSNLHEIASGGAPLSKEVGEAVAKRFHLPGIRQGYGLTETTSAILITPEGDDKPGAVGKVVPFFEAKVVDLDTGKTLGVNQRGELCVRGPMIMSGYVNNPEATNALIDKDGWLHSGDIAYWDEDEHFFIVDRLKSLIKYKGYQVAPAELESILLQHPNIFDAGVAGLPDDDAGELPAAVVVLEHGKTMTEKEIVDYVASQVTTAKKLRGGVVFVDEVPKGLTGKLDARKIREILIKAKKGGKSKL
Focal adhesion kinase 1 (Homo sapiens), sequence (Q05397 whole entry, looked up): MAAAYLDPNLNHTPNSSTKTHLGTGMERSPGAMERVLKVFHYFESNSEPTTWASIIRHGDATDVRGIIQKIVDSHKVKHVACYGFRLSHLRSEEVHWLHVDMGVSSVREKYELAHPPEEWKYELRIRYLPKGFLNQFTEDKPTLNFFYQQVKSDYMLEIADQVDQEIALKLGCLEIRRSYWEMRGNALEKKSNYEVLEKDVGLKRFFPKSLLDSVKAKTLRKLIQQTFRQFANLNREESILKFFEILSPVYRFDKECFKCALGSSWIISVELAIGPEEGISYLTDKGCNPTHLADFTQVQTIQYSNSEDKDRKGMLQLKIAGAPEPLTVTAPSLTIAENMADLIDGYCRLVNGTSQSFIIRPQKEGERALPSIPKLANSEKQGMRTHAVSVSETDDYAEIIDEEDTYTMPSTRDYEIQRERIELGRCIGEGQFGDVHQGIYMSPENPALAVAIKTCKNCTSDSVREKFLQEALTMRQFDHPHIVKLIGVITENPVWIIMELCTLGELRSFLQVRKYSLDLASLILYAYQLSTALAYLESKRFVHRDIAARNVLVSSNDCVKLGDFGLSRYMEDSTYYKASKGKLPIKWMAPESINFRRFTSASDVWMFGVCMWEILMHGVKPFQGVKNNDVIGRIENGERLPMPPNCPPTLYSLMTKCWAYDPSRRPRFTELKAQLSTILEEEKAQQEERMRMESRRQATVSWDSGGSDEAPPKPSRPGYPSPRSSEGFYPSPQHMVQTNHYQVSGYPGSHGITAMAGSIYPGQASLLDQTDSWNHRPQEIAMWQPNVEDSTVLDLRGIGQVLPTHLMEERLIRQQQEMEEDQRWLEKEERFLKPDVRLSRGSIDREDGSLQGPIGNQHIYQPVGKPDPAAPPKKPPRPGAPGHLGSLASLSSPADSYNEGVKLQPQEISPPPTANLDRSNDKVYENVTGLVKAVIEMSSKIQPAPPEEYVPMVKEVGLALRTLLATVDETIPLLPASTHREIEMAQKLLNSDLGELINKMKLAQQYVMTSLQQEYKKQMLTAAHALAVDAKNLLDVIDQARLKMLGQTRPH

With `O=C1OCCC=C[C@H]2OC34C=CCN(CCN5CCOCC5)C(=O)[C@H]3N(CCCCCCO)C(=O)[C@@H]4C12` (stereo not given in full), the composite z-score was 0.626 in experiment [1]; -0.525 in experiment [2]; 0.604 in [3]; -1 in experiment [4]; -0.061 in experiment [5]; -0.486 in experiment [6]. Also, the composite z-score is 0.0839 in the experiment on Lefty1; -0.255 in experiment [8]; -0.0312 in [10]; -0.393 in experiment [15]; -0.179 in experiment [16]; 0.811 in the experiment with Torsin-1A (Homo sapiens) [17]. Further, the composite z-score with Torsin-1A (Homo sapiens) [18] is -0.839; in experiment [19] it was 0.65. In addition, the z-score is 0.884 in experiment [7]; -0.892 (inactive) in [9]; 0.18 (inactive) in experiment [11]; -0.134 (inactive) in [12]; 1.55 (inactive) in experiment [13]; 0.0231 (inactive) in [14].

As for `CCCCC=C[C@@H](NC(=O)Oc1cccc(C(F)(F)F)c1)c1ccccc1`, the composite z-score was found to be 0.291 in experiment [1]; 1.21 in [2]; 0.0053 in experiment [3]; 1.01 in experiment [4]; 0.572 in experiment [5]; 1.63 in experiment [6]. In addition, the composite z-score is -0.0322 with Lefty1; 1.15 in [8]; 1.61 in [10]; 1.84 in [15]; 0.996 in experiment [16]; 0.961 with Torsin-1A (Homo sapiens) [17]. In addition, the composite z-score with Torsin-1A (Homo sapiens) [18] is 0.947; in experiment [19], -0.629. The z-score in [7] was -1.68; in [9] it was 1.52 (inactive); in experiment [11] it was -3.46 (inactive); in experiment [12], -0.721 (inactive); in [13], 0.201 (inactive); in experiment [14] it was 0.0897 (inactive).

As to `COc1ccc(CCNC(=O)[C@@H]2c3ccccc3C(=O)N(C3Cc4ccccc4C3)[C@H]2c2ccc(CO)cc2)cc1`, the composite z-score came out at 1.12 in experiment [1]; 0.655 in experiment [2]; 1.02 in [3]; 0.92 in experiment [4]; 0.25 in experiment [5]; 0.0201 in [6]. Also, the composite z-score in the experiment on Lefty1 is -0.0376; in experiment [8], 0.645; in [10], -0.062; in experiment [15], -0.217; in experiment [16] it was -0.0448; with Torsin-1A (Homo sapiens) [17], 0.0114. In addition, the composite z-score in the experiment with Torsin-1A (Homo sapiens) [18] turned out to be 0.067; in experiment [19], 0.13. Also, the z-score in experiment [7] was 0.997; in [9], 0.672 (inactive); in experiment [11], -0.221 (inactive); in experiment [12] it was -0.17 (inactive); in experiment [13], -0.0888 (inactive); in [14] it was -1.01 (inactive).

In the case of `COc1ccc(CCNC(=O)[C@@]2(Sc3ccc(C)cc3)CC(=O)N(C3CCCCC3)[C@@H]2c2ccc(CO)cc2I)cc1`, the composite z-score in experiment [1] is 0.949; in experiment [2] it was 1.21; in experiment [3], 0.28; in experiment [4] it was 0.151; in [5] it was 0.884; in experiment [6], 0.535. Moreover, the composite z-score in the experiment with Lefty1 stood at 0.569; in [8], 0.396; in experiment [10], 0.843; in experiment [15], 0.422; in experiment [16], 0.0391; with Torsin-1A (Homo sapiens) [17] it was 0.333. The composite z-score with Torsin-1A (Homo sapiens) [18] was found to be 0.789; in experiment [19], 0.855. Besides, the z-score in experiment [7] was -0.0279; in [9] it was 0.645 (inactive); in [11], -2.23 (inactive); in experiment [12], -0.382 (inactive); in [13], -0.168 (inactive); in [14] it was 1.19 (inactive).

As for `CCCCCC1=C2CNC(CCC)(C(=O)OC)C=C2C(C)C1=O` (stereo not given), the composite z-score in experiment [1] was -0.252; in experiment [2] it was 0.859; in [3], 0.682; in experiment [4], -0.288; in experiment [5] it was -0.249; in experiment [6], 0.0833. Also, the composite z-score is -0.444 with Lefty1; -0.0925 in experiment [8]; 0.0324 in experiment [10]; 0.441 in experiment [15]; 0.345 in [16]; -0.449 with Torsin-1A (Homo sapiens) [17]. Also, the composite z-score with Torsin-1A (Homo sapiens) [18] worked out at 0.0188; in experiment [19], 0.368. Moreover, the z-score is 0.424 in experiment [7]; 0.443 (inactive) in experiment [9]; -0.86 (inactive) in experiment [11]; 0.617 (inactive) in experiment [12]; -0.751 (inactive) in experiment [13]; 0.974 (inactive) in experiment [14].
